Data taken from PubChem BioAssay (EPA / NIEHS).
Active and inactive are the calls of the source. The calls were made as follows: active = hit-call score of the fitted dose curve at least 0.9, where 1 is the maximum; inactive = score below 0.9.

What was measured:
[1] = ATG_CRE_CIS: Attagene CIS-FACTORIAL HepG2 Assay for human cAMP Responsive Element (CRE) binding protein 3 (AID 2282926); settings: HepG2 CRE cis-reporter, Attagene multiplexed mRNA; actives raise or lower the signal
Summary of the method: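 Endogenous CRE-binding activity in HepG2 is reported through a cis-regulated transfected reporter. Following a day of exposure, mRNA levels are determined by reverse transcription PCR and fluorescent fragment analysis; fits run in both directions versus DMSO.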

[2] = biological target: CCAAT/enhancer-binding protein beta (Homo sapiens) (UniProt P17676); assay: ATG_C_EBP_CIS: Attagene CIS-FACTORIAL HepG2 Assay for human CCAAT/Enhancer Binding Protein (C/EBP) beta (AID 2282927); settings: HepG2 Attagene cis-factorial transcription factor reporter; actives raise or lower the signal
Summary of the method: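 Transiently transfected HepG2 (MRTU library, endogenous TF-driven promoters); 24 h dosing; total RNA → oligo(dT) RT → PCR → 6-FAM primer extension → HpaI digest → CE; fit bidirectionally vs DMSO.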

[3] = ATG_CMV_CIS: Attagene CIS-FACTORIAL HepG2 Assay for human CMV (Internal Marker) (AID 2282928); settings: HepG2 CMV promoter reporter, transcription factor profiling; actives raise or lower the signal;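 also: endpoint acts as a background internal control marker rather than a target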
Summary of the method: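 HepG2 cells transiently transfected with multiple cis-regulated reporter units; 24 h compound exposure. Reporter mRNA quantified by RT-PCR, 6-FAM primer-extension labeling, HpaI digestion and capillary electrophoresis; bidirectional fitting against DMSO baseline.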

[4] = biological target: Aryl hydrocarbon receptor (Homo sapiens) (UniProt P35869); assay: ATG_Ahr_CIS: Attagene CIS-FACTORIAL HepG2 Assay for human Aryl Hydrocarbon Receptor (Ahr) (AID 2282930); settings: HepG2 AhR cis-factorial reporter transcription; actives raise or lower the signal
Summary of the method: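 Read-out: reporter mRNA quantified by RT-PCR with fluorescent primer extension and capillary electrophoresis. Human HepG2 liver cells carried transfected cis-promoter reporter units and were exposed to chemical for 24 h; gain or loss fitted relative to DMSO.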

[5] = ATG_AP_1_CIS: Attagene CIS-FACTORIAL HepG2 Assay for human Activator Protein 1 (AP-1) (AID 2282931); settings: HepG2 Attagene cis-factorial AP-1 reporter mRNA; actives raise or lower the signal
Summary of the method: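 Bidirectional concentration-response fitting against DMSO controls. Underlying signal: reporter mRNA from cis-promoter constructs in transiently transfected HepG2, measured after 24 h by RT-PCR and capillary electrophoresis.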

[6] = ATG_AP_2_CIS: Attagene CIS-FACTORIAL HepG2 Assay for human Activator Protein 2 (AP-2) (AID 2282932); settings: HepG2 AP-2 cis-reporter, Attagene transcription factor profiling; actives raise or lower the signal
Summary of the method: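 HepG2 cells transiently transfected with cis-element reporter units and exposed for 24 h. Reporter mRNA measured by RT-PCR, FAM labelling, HpaI digestion and capillary electrophoresis. Changes in either direction fitted relative to DMSO.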

[7] = ATG_BRE_CIS: Attagene CIS-FACTORIAL HepG2 Assay for human Bone Morphogenetic Protein (BMP) Response Element (BRE) (AID 2282933); settings: HepG2 BMP response element reporter, Attagene transcription factor profiling; actives raise or lower the signal
Summary of the method: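 A HepG2 multiplex reporter system measured inducible reporter mRNA 24 h post-dosing. Detection: RT-PCR, 6-FAM primer extension, HpaI digestion, capillary electrophoresis. Activity fitted bidirectionally relative to DMSO.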

[8] = biological target: Retinoic acid receptor alpha (Homo sapiens) (UniProt P10276); assay: ATG_DR5_RAR_CIS: Attagene CIS-FACTORIAL HepG2 Assay for human Retinoic Acid Receptor Alpha (RARE), DR5 submotif (AID 2282934); settings: HepG2 Attagene cis-factorial RARE DR5 reporter, mRNA; actives raise or lower the signal
Summary of the method: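 Read-out: DR5-driven reporter transcript measured by RT-PCR, 6-FAM primer extension, HpaI digest and capillary electrophoresis. Human HepG2 liver cells carry transiently transfected cis-element reporter constructs; dosing lasts 24 h. Gain or loss of signal fitted against DMSO baseline.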

[9] = biological target: Transcription factor E2F1 (Homo sapiens) (UniProt Q01094); assay: ATG_E2F_CIS: Attagene CIS-FACTORIAL HepG2 Assay for human E2F Transcription Factor 1 (AID 2282935); settings: HepG2 Attagene cis-reporter, E2F reporter RNA transcripts; actives raise or lower the signal
Summary of the method: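 Endogenous E2F1 activity read through cis-promoter reporter units transfected into HepG2. After 24 h compound treatment, reporter mRNA measured by RT-PCR, HpaI digestion and capillary electrophoresis. Bidirectional fit versus DMSO.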

[10] = ATG_DR4_LXR_CIS: Attagene CIS-FACTORIAL HepG2 Assay for human Liver X Receptor (LXR), DR4 submotif (AID 2282929); settings: HepG2 Attagene DR4 cis-reporter, mRNA transcription; actives raise or lower the signal
Summary of the method: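 Measures endogenous transcription factor activity via a DR4-driven reporter transcript in human HepG2 cells. Compounds incubated 24 h; mRNA quantified by RT-PCR and capillary electrophoresis, analysed as gain or loss of signal versus DMSO.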

Measured: AC50

Sequence of Retinoic acid receptor alpha (Homo sapiens) (P10276 whole entry, looked up): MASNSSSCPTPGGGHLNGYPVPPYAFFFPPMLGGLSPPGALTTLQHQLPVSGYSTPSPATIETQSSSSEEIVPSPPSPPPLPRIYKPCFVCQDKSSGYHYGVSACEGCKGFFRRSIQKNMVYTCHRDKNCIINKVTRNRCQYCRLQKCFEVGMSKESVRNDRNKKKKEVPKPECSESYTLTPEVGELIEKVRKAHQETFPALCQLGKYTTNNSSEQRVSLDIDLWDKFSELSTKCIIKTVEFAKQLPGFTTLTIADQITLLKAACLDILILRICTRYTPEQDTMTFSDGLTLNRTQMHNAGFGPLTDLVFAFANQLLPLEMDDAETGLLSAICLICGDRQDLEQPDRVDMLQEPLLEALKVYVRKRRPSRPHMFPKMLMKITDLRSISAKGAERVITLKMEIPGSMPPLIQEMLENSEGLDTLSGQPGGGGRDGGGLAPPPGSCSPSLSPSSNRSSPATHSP
Sequence of Aryl hydrocarbon receptor (Homo sapiens) (P35869 whole entry, looked up): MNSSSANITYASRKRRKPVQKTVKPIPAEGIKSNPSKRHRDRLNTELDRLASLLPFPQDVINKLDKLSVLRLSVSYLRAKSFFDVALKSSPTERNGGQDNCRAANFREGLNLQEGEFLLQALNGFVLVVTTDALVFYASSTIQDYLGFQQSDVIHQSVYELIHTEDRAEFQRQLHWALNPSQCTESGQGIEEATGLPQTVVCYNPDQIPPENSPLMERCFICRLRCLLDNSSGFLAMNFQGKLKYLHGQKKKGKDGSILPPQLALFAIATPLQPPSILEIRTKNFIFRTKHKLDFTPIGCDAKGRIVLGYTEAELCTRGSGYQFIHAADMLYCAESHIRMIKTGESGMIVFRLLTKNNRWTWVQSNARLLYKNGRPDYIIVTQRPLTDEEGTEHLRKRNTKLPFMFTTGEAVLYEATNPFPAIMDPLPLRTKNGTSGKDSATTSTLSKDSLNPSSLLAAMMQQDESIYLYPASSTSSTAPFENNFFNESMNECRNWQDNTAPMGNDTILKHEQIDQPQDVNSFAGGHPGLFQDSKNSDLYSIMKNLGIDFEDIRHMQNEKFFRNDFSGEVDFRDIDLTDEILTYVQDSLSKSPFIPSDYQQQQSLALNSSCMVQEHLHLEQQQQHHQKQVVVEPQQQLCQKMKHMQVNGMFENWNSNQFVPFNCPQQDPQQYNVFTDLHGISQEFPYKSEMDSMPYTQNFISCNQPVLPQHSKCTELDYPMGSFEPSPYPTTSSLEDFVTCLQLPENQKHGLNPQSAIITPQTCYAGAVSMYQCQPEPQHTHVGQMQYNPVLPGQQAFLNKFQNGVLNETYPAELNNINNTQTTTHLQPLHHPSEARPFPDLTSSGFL
Sequence of CCAAT/enhancer-binding protein beta (Homo sapiens) (P17676 whole entry, looked up): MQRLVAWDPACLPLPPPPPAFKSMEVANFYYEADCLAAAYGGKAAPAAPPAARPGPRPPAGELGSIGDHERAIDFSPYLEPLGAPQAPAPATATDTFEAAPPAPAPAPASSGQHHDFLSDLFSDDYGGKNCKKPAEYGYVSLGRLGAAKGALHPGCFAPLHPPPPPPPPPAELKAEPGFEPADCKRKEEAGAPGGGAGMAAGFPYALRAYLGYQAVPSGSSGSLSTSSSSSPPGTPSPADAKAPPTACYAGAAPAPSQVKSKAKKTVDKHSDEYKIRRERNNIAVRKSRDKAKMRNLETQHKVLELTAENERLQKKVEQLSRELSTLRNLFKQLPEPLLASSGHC
Sequence of Transcription factor E2F1 (Homo sapiens) (Q01094 whole entry, looked up): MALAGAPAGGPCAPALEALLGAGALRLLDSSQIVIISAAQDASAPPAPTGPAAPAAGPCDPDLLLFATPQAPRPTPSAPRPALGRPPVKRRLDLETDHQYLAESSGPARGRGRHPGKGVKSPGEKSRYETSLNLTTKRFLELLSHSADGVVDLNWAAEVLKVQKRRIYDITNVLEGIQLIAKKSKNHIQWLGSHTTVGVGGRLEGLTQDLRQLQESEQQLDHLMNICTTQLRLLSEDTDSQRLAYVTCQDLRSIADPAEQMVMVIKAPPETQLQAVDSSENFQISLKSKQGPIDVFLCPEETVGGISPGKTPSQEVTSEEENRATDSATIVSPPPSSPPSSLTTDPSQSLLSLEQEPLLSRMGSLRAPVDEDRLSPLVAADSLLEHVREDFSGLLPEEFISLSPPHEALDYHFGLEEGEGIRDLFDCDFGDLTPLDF

CC(=O)c1ccc2c(c1)CCCC2
not listed: [10]
inactive: all other assays above

COCCCOCCCOC
not listed: [4] | [8] | [10]
inactive: all other assays above

CC(C)(C)c1ccc(OC(=O)c2ccccc2O)cc1
active: [3] 34.7 µM
not listed: [9] | [10]
inactive: all other assays above

Nc1cccc(C(F)(F)F)c1
not listed: [10]
inactive: all other assays above

O=CN1CCCCC1
not listed: [10]
inactive: all other assays above

C=C(C)[C@H]1CC=C(C)CC1
not listed: [4] | [8]
inactive: all other assays above

FC(F)=C(F)OC(F)(F)C(F)(F)C(F)(F)F
not listed: [10]
inactive: all other assays above

CCOC(=O)CC
not listed: [10]
inactive: all other assays above

CCc1ccc2c(c1)C(=O)c1ccccc1C2=O
active: [4] 5.39 µM
not listed: [9] | [10]
inactive: all other assays above

Cc1ccccc1C
not listed: [10]
inactive: all other assays above

Cc1cc(C)c(C)c(C)c1
not listed: [8] | [10]
inactive: all other assays above

SCCc1cnccn1
active: [3] 53.9 µM | [5] 27.8 µM | [7] 23.1 µM
not listed: [8] | [10]
inactive: all other assays above

CCCOCCOCCOCCO
not listed: [10]
inactive: all other assays above

CCc1nccnc1C
not listed: [10]
inactive: all other assays above

C/C=C\C/C=C/CCCCCCCCOC(C)=O
active: [5] 134 µM | [7] 67.9 µM
not listed: [9] | [10]
inactive: all other assays above

Nc1ccc(N)c(Cl)c1
active: [1] 49.6 µM | [3] 9.98 µM | [4] 1.99 µM | [5] 18.1 µM
inactive: [2] | [6] | [7] | [9]

NC(=O)N=NC(N)=O
active: [7] 35 µM
not listed: [9] | [10]
inactive: all other assays above

C=C(C)C(=O)OCC(C)C
not listed: [10]
inactive: all other assays above

O=[N+]([O-])c1ccc(CO)cc1
not listed: [4] | [10]
inactive: all other assays above

O=c1c2ccccc2oc2ccccc12
not listed: [10]
inactive: all other assays above
